{
  "source": "PubChem BioAssay",
  "key": {"[1]": {"assay": "stimulators of nuclear beta-catenin in C2C12, primary screen, imaging, WNT3A-conditioned medium, mouse C2C12, NPC library (AID 1117326; in the data active means nuclear beta-catenin stimulation mostly above about 4.2%, no sharp cut-off; inactive means mostly below about 10%; further: reference of the scale not given here)", "settings": "stronger effect = higher value"}, "[2]": {"assay": "stimulators of insulin release from INS-1E, primary screen, cell-based, 5 mM glucose, NPC library (AID 1117329;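 active means compound raises insulin release from rat beta cells at 5 mM glucose, no numeric limit stated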; further: reference of the scale not given here)", "settings": "rat INS-1E insulin secretion, at 10 µM, stronger effect = higher value"}, "[3]": {"assay": "growth inhibition of GSK3B-pretreated HCT116 cells – cell-based, CellTiter-Glo, 0.2 to 20 µM (AID 1117336;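 active means compounds lowering colon cancer cell viability after pretreatment blocking the GSK3B kinase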)", "settings": "HCT116 viability after GSK3B inhibitor, at 20 µM, stronger effect = higher value"}, "[4]": {"assay": "inhibition of endothelial tube formation, primary screen, imaging, VEGF stimulated, CD31 staining, tube area, NPC library (AID 1117340;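 active means compound that reduces growth-factor-driven endothelial tube area in a mixed cell culture, no cutoff stated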)", "settings": "VEGF-stimulated ADSC/ECFC co-culture, at 10 µM, stronger effect = higher value"}, "[5]": {"assay": "glucagon-like peptide 1 release enhancers, primary assay, NCI-H716 cell line, NPC library (AID 1117341); further: reference of the scale not given here", "settings": "NCI-H716 cells, at 10 µM, stronger effect = higher value"}, "[6]": {"assay": "HCT116 colon cancer cell growth inhibition, primary screen, CellTiter-Glo luminescence, NPC library (AID 1117342;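 active means compounds that lower survival of HCT116 colon cancer cells in the luminescence readout, no numeric limit stated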)", "settings": "at 20 µM (top of the series)"}, "[7]": {"assay": "CellTiter-Glo luminescent readout of SW480 viability loss, NPC library primary (AID 1117343;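 active means compounds that lower viability of the colon cancer cells in the luminescence readout, with no numeric limit stated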)", "settings": "CellTiter-Glo luminescence; at 20 µM (top of the series)"}, "[8]": {"assay": "decreased DLD-1 cellular survival, CellTiter-Glo luminescent readout, NPC compound collection, primary HTS (AID 1117346;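 active means compounds that lower survival of DLD-1 colon cancer cells in the luminescence readout, no cutoff given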)", "settings": "DLD-1 viability, CellTiter-Glo luminescence; at 20 µM (top of the series)"}, "[9]": {"target": "NAD(+) hydrolase SARM1 (Homo sapiens) (UniProt Q6SZW1)", "sequence (Q6SZW1 whole entry, looked up)": "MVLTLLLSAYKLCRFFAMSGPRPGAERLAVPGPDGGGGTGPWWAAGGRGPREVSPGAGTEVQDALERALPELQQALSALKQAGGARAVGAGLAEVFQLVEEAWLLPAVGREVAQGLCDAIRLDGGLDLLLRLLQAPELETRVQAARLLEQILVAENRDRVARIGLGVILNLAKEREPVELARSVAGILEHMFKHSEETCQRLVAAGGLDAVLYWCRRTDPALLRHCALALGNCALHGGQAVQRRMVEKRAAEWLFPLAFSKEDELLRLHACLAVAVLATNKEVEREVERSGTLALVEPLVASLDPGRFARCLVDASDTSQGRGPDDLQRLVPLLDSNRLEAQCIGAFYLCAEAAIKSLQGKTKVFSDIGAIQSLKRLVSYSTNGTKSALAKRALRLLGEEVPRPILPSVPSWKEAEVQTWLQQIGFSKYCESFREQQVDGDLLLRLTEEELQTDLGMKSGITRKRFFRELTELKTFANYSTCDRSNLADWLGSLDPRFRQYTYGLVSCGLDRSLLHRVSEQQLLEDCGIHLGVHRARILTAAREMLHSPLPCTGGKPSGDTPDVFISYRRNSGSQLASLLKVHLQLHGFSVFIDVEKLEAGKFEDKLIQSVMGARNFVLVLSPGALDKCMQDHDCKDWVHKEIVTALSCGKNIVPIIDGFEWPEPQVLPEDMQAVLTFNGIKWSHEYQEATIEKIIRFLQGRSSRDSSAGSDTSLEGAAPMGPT", "assay": "SARM1 TIR NADase inhibitors, cell lysate, NAD-Glo luminescence (AID 1508614;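 active means compound whose remaining NAD level is above about 45 nM, limit read from the data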)", "settings": "SAM-TIR HEK293T lysate NADase, at 1 µM, stronger effect = higher value"}, "[10]": {"assay": "sensitizers of A549 cells to miR-34 induction, primary screen, imaging, A549 dox-inducible miR-34, nuclei and caspase counts (AID 1347080;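 active means compounds whose cell count with miR-34 switched on is under 0.7 times the count with it off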)", "settings": "A549 miR-34 inducible, Hoechst nuclei count, 48 h"}, "[11]": {"assay": "hESC survival regulators, cell-based (AID 493140; call rule not given here;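 further: cells exposed to compounds for four days before counting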)", "settings": "human embryonic stem cell survival screen; stronger effect = higher value"}, "[12]": {"assay": "liver-stage malaria parasite growth inhibition, primary screen, cell-based, HepG2, luciferase luminescence, HepG2 viability (AID 624349; in the data active means parasite load remaining mostly below about 12%, no sharp cut-off; inactive means mostly above about 10%;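 further: 100% = mean of DMSO negative control wells on the same plate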)", "settings": "P. berghei liver stage in HepG2, luciferase luminescence, concentration not given here; parasite load remaining: stronger effect = lower value; viability: measured here: HepG2 viability without parasites"}, "[13]": {"assay": "survival rescue of mitochondrial mutant cells in low glucose, primary screen, MELAS cybrids, Rieske KO mouse fibroblasts, CellTiter-Glo (AID 1508586;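 active means mean z-score across replicates of 1.96 or higher in either the MELAS or the Rieske mutant cell line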;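 further: z relative to plate mean and SD of compound and empty wells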)"}, "[14]": {"settings": "stronger effect = lower value, cell number ratio, induced over uninduced"}, "[15]": {"settings": "measured here: relative caspase fold change +Dox/-Dox"}, "[16]": {"settings": "measured here: total cells with miR-34 induction, stronger effect = lower value"}, "[17]": {"settings": "measured here: total cells without miR-34 induction"}, "[18]": {"settings": "MELAS cybrid survival, CellTiter-Glo 48 h, stronger effect = higher value"}, "[19]": {"settings": "Rieske KO mouse fibroblast survival, CellTiter-Glo 72 h"}},
  "note": "Values joined by “and” are separate entries in the source; they are usually repeats but may differ in a detail not shown here. Equal values may be shown once. Active and inactive are the calls of the source.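 How the source made its calls, unless noted: active means compound raises GLP1 secretion from the human gut endocrine cells, with no numeric limit stated; inactive means the rest.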",
  "data": [
    {"compound": "O=[N+]([O-])C(Br)(CO)CO", "values": [
      {"measurement": "nuclear beta-catenin stimulation", "setting": "[1]; at 10 µM", "value": "44.8% (active)"},
      {"measurement": "nuclear beta-catenin stimulation", "setting": "[1]; stimulation, at 2 µM", "value": 0, "unit": "%"},
      {"measurement": "insulin secretion stimulation", "setting": "[2]", "value": "20.2% (active)"},
      {"measurement": "viability decrease", "setting": "[3]", "value": "-19.2% (inactive)"},
      {"measurement": "tube area decrease", "setting": "[4]", "value": "106% (active)"},
      {"measurement": "GLP1 secretion stimulation", "setting": "[5]", "value": "-0.1% (inactive)"},
      {"measurement": "inhibition of viability", "setting": "[6]", "value": "2.9% (inactive)"},
      {"measurement": "viability decrease (inhibition)", "setting": "[7]", "value": "88.9% (active)"},
      {"measurement": "viability decrease (inhibition)", "setting": "[8]", "value": "52.2% (active)"},
      {"measurement": "remaining NAD", "setting": "[9]", "value": "51 nM (active)"}
    ]},
    {"compound": "COC(=O)[C@@H](N)CCCN/C(N)=N/[N+](=O)[O-]", "values": [
      {"measurement": "nuclear beta-catenin stimulation", "setting": "[1]; at 10 µM", "value": "-0.9% (inactive)"},
      {"measurement": "nuclear beta-catenin stimulation", "setting": "[1]; stimulation, at 2 µM", "value": -2.6, "unit": "%"},
      {"measurement": "insulin secretion stimulation", "setting": "[2]", "value": "0.95% (inactive)"},
      {"measurement": "viability decrease", "setting": "[3]", "value": "23.3% (inactive)"},
      {"measurement": "tube area decrease", "setting": "[4]", "value": "-8.8% (inactive)"},
      {"measurement": "GLP1 secretion stimulation", "setting": "[5]", "value": "0.9% (inactive)"},
      {"measurement": "inhibition of viability", "setting": "[6]", "value": "1.7% (inactive)"},
      {"measurement": "viability decrease (inhibition)", "setting": "[7]", "value": "-10.3% (inactive)"},
      {"measurement": "viability decrease (inhibition)", "setting": "[8]", "value": "-0.3% (inactive)"},
      {"measurement": "fold change", "setting": "[10]; [14]", "value": "0.947 (inactive)"},
      {"measurement": "fold change", "setting": "[10]; [15]", "value": 0.639},
      {"measurement": "cell count", "setting": "[10]; [16]", "value": 5570},
      {"measurement": "cell count", "setting": "[10]; [17]", "value": 5890}
    ]},
    {"compound": "CCOP(=S)(OCC)SCSc1ccc(Cl)cc1", "values": [
      {"measurement": "nuclear beta-catenin stimulation", "setting": "[1]; at 10 µM", "value": "1.3% (inactive)"},
      {"measurement": "nuclear beta-catenin stimulation", "setting": "[1]; stimulation, at 2 µM", "value": -1.3, "unit": "%"},
      {"measurement": "insulin secretion stimulation", "setting": "[2]", "value": "-1.15% (inactive)"},
      {"measurement": "GLP1 secretion stimulation", "setting": "[5]", "value": "-0.9% (inactive)"}
    ]},
    {"compound": "CCCCCCC(=O)CCCCCC/C=C/C[C@@H](O)[C@H](O)[C@@](N)(CO)C(=O)O", "values": [
      {"measurement": "nuclear beta-catenin stimulation", "setting": "[1]; at 10 µM", "value": "-0.4% (inactive)"},
      {"measurement": "nuclear beta-catenin stimulation", "setting": "[1]; stimulation, at 2 µM", "value": 1.7, "unit": "%"},
      {"measurement": "insulin secretion stimulation", "setting": "[2]", "value": "1.7% (inactive)"},
      {"measurement": "viability decrease", "setting": "[3]", "value": "-39.7% (inactive)"},
      {"measurement": "tube area decrease", "setting": "[4]", "value": "-16.8% (inactive)"},
      {"measurement": "GLP1 secretion stimulation", "setting": "[5]", "value": "-2.8% (inactive)"},
      {"measurement": "inhibition of viability", "setting": "[6]", "value": "-29.4% (inactive)"},
      {"measurement": "viability decrease (inhibition)", "setting": "[7]", "value": "31.4% (inactive)"},
      {"measurement": "viability decrease (inhibition)", "setting": "[8]", "value": "9.9% (inactive)"},
      {"measurement": "fold change", "setting": "[10]; [14]", "value": "0.991 (inactive)"},
      {"measurement": "fold change", "setting": "[10]; [15]", "value": 0.843},
      {"measurement": "cell count", "setting": "[10]; [16]", "value": 5220},
      {"measurement": "cell count", "setting": "[10]; [17]", "value": 5270}
    ]},
    {"compound": "C[C@]12CCC(=O)C=C1CC[C@@H]1[C@@H]2CC[C@]2(C)C(=O)CC[C@@H]12", "values": [
      {"measurement": "nuclear beta-catenin stimulation", "setting": "[1]; at 10 µM", "value": "-0.1% (inactive)"},
      {"measurement": "nuclear beta-catenin stimulation", "setting": "[1]; stimulation, at 2 µM", "value": -1.6, "unit": "%"},
      {"measurement": "insulin secretion stimulation", "setting": "[2]", "value": "2.4% (inactive)"},
      {"measurement": "viability decrease", "setting": "[3]", "value": "64.9% (active)"},
      {"measurement": "tube area decrease", "setting": "[4]", "value": "-7% (inactive)"},
      {"measurement": "GLP1 secretion stimulation", "setting": "[5]", "value": "-2.7% (inactive)"},
      {"measurement": "inhibition of viability", "setting": "[6]", "value": "68.5% (active)"},
      {"measurement": "viability decrease (inhibition)", "setting": "[7]", "value": "23.5% (inactive)"},
      {"measurement": "viability decrease (inhibition)", "setting": "[8]", "value": "45.9% (inactive)"}
    ]},
    {"compound": "CCC1(c2cccc(O)c2)CCCCN(C)C1", "note": "(stereo not drawn)", "values": [
      {"measurement": "survival", "setting": "[11]", "value": "2.75 (inactive)"},
      {"measurement": "parasite load remaining", "setting": "[12]", "value": "114% (inactive)"},
      {"measurement": "viability", "setting": "[12]", "value": 77.7, "unit": "%"},
      {"measurement": "nuclear beta-catenin stimulation", "setting": "[1]; at 10 µM", "value": "-0.6% (inactive)"},
      {"measurement": "nuclear beta-catenin stimulation", "setting": "[1]; stimulation, at 2 µM", "value": -0.3, "unit": "%"},
      {"measurement": "insulin secretion stimulation", "setting": "[2]", "value": "19.8% (inactive)"},
      {"measurement": "viability decrease", "setting": "[3]", "value": "10.8% (inactive)"},
      {"measurement": "tube area decrease", "setting": "[4]", "value": "-4.7% (inactive)"},
      {"measurement": "GLP1 secretion stimulation", "setting": "[5]", "value": "1.4% (inactive)"},
      {"measurement": "inhibition of viability", "setting": "[6]", "value": "-13.6% (inactive)"},
      {"measurement": "viability decrease (inhibition)", "setting": "[7]", "value": "57% (active)"},
      {"measurement": "viability decrease (inhibition)", "setting": "[8]", "value": "13.3% (inactive)"},
      {"measurement": "fold change", "setting": "[10]; stronger effect = lower value", "value": "0.914 (inactive) and 0.925 (inactive)"},
      {"measurement": "fold change", "setting": "[10]; [15]", "value": "0.54 and 0.493"},
      {"measurement": "cell count", "setting": "[10]; [16]", "value": "8800 and 7600"},
      {"measurement": "cell count", "setting": "[10]; [17]", "value": "9630 and 8210"},
      {"measurement": "z-score", "setting": "[13]; [18]", "value": "-0.204 (inactive) and -0.911 (inactive)"},
      {"measurement": "z-score", "setting": "[13]; [19]", "value": "-0.179 and 0.197"}
    ]},
    {"compound": "C=C1CC[C@@]2(O)[C@H]3Cc4ccc(O)c5c4[C@@]2(CCN3CC2CC2)[C@H]1O5", "values": [
      {"measurement": "nuclear beta-catenin stimulation", "setting": "[1]; at 10 µM", "value": "0.5% (inactive)"},
      {"measurement": "nuclear beta-catenin stimulation", "setting": "[1]; stimulation, at 2 µM", "value": 2.1, "unit": "%"},
      {"measurement": "insulin secretion stimulation", "setting": "[2]", "value": "1.2% (inactive)"},
      {"measurement": "viability decrease", "setting": "[3]", "value": "-11.9% (inactive)"},
      {"measurement": "tube area decrease", "setting": "[4]", "value": "5.1% (inactive)"},
      {"measurement": "GLP1 secretion stimulation", "setting": "[5]", "value": "2.6% (inactive)"},
      {"measurement": "inhibition of viability", "setting": "[6]", "value": "20.1% (inactive)"},
      {"measurement": "viability decrease (inhibition)", "setting": "[7]", "value": "7.8% (inactive)"},
      {"measurement": "viability decrease (inhibition)", "setting": "[8]", "value": "6.2% (inactive)"},
      {"measurement": "z-score", "setting": "[13]; [18]", "value": "0.147 (inactive)"},
      {"measurement": "z-score", "setting": "[13]; [19]", "value": -0.2}
    ]}
  ]
}
